This is part of a sample that, as a whole, favours compounds with a hit. Of some 83,000 tested, about 20% had one in any assay.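 Negative percent growth values reflect cell death: -40 means 40% of the cells present at the start died, and -100 means all died.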 A number with no mark means an inactive call. Activity calls are given as the source filed them. The calls were made as follows: active = growth percent below 10; inactive = the rest.
Experiments:
Assay in all cases: NCI-60 one-dose screen, 48 h (100 = growth as untreated, 0 = no growth, -100 = all killed)
Conditions in all cases: 10 µM
DU-145 prostate = tested on: DU-145 prostate
K-562 leukemia = tested on: K-562 leukemia
MALME-3M melanoma = tested on: MALME-3M melanoma
MDA-MB-231 breast = tested on: MDA-MB-231 breast
RXF 393 renal = tested on: RXF 393 renal
SF-268 CNS = tested on: SF-268 CNS
SF-295 CNS = tested on: SF-295 CNS
SF-539 CNS = tested on: SF-539 CNS
UACC-257 melanoma = tested on: UACC-257 melanoma
M14 melanoma = tested on: M14 melanoma
HCT-15 colon = tested on: HCT-15 colon
HT29 colon = tested on: HT29 colon
SNB-75 CNS = tested on: SNB-75 CNS
SNB-19 CNS = tested on: SNB-19 CNS
U251 CNS = tested on: U251 CNS
PC-3 prostate = tested on: PC-3 prostate
SK-MEL-5 melanoma = tested on: SK-MEL-5 melanoma
UACC-62 melanoma = tested on: UACC-62 melanoma
LOX IMVI melanoma = tested on: LOX IMVI melanoma
SK-MEL-28 melanoma = tested on: SK-MEL-28 melanoma

Compound	growth (DU-145 prostate)	growth (K-562 leukemia)	growth (MALME-3M melanoma)	growth (MDA-MB-231 breast)	growth (RXF 393 renal)	growth (SF-268 CNS) [%]	growth (SF-295 CNS)	growth (SF-539 CNS)	growth (UACC-257 melanoma)	growth (M14 melanoma)	growth (HCT-15 colon)	growth (HT29 colon)	growth (SNB-75 CNS)	growth (SNB-19 CNS)	growth (U251 CNS)	growth (PC-3 prostate)	growth (SK-MEL-5 melanoma)	growth (UACC-62 melanoma)	growth (LOX IMVI melanoma)	growth (SK-MEL-28 melanoma)
N#Cc1c(NC(=O)c2ccc(C(F)(F)F)cc2C(F)(F)F)sc2c1CCC(=O)C2	23.9%	2.16% (active)	-86.8% (active)	-74.4% (active)	-59% (active)	27.1	-21.7% (active)	-80.2% (active)	-64.8% (active)	-50.3% (active)	-66% (active)	-57% (active)	26.4%	6.86% (active)	8.82% (active)	2.66% (active)	-97.6% (active)	-89.5% (active)	-15.1% (active)	-86.2% (active)
C=C(c1ccc(OC)c(N)c1)c1cc(C)nc2ccccc12	14.9%	11.3%	49.9%	10.5%	51.4%	24.3	6.83% (active)	-34.2% (active)	63.3%	16%	3.55% (active)	-20.8% (active)	21.4%	10.3%	7.35% (active)	31.2%	-55% (active)	24.1%		62.4%
Nc1nnc(-c2c[nH]c3ncccc23)c(-c2c[nH]c3ccc(Br)cc23)n1	62.4%	32.9%	46.8%	41.6%	45.4%	51.8	41.9%	37.2%	82.1%	50.3%	56.5%	45.1%	28.2%	40.8%	37.5%	56.9%	-33.5% (active)	33.8%		54%
COC[C@@H](CC(C)C)N=C1N/C(=C\c2ccc3ncsc3c2)C(=O)N1C	20.9%	17.7%	7.51% (active)	0.748% (active)	-19.2% (active)	19.1	23.2%	-15.6% (active)	6.69% (active)	38.1%	2.01% (active)	6.85% (active)	27.5%	14.6%	15.4%	23.6%	-57.3% (active)	-64.9% (active)	-51.2% (active)	-1.69% (active)
CCCCCCCCCCCCCCCCCCCC(=O)NCCc1c[nH]c2ccc(O)cc12	105%	74.5%	120%	78%	115%	91.6	96.3%	60.8%	107%	101%	96.2%	121%	129%	104%	99%	73.4%	110%	99.7%	76.7%	106%
NS(=O)(=O)c1ccc(N=Nc2c(O)n(CC(=O)Nc3ccccc3Br)c3ccccc23)cc1	34.7%	27.2%	26.5%	11.2%	27.6%	86.6	25.8%	5.32% (active)	50%	27.9%	38.2%	9.73% (active)	77%	50.1%	25.1%	39.7%	14.7%	31.2%		24.9%
COc1ccc2[nH]c(=O)c(CSc3cccc(N)c3)cc2c1	59.4%	15.6%	97.1%	72.7%	84.8%	58	31.2%	71.3%	62.3%	24%	48.2%	75.4%	82.7%	70.4%	70.1%	69.2%	6.41% (active)	16.5%	16.1%	69.6%
CC(=O)Nc1ccc(-n2cnc3cc(-c4ccc(NS(C)(=O)=O)cc4)ccc32)cc1	58.2%	24%	75.6%	49.4%	92.5%	47.3	51%	65.3%	64.4%	61.9%	32.4%	34.2%	35.6%	61.1%	59.8%	62.8%	69.5%	54.7%		85.3%
O=C(c1ccc(Cl)cc1)C1[C@H](c2ccc(Br)cc2)[C@@H](c2ccccc2)NC12C(=O)Nc1ccccc12 (some centres not stated)	12.4%	-15.7% (active)	-35.9% (active)	-60.1% (active)	-59.8% (active)	12.1	-54.5% (active)	-57.7% (active)	-2.88% (active)	29.4%	-2.63% (active)	-52.2% (active)	15%	15.9%	-6.22% (active)	5.16% (active)	-23.2% (active)	-60.6% (active)	-100% (active)	-32.7% (active)
Cc1ccc(/C(N)=N/c2sc(-c3ccccc3)nc2-c2ccccc2)cc1	89%	28.5%	89.2%	82.5%	82.7%	79.2	77.6%	79.7%	93.9%	79.6%	46.1%	50.6%	82.4%	97.3%	75.1%	90.6%	89.2%	74.6%		81.5%
COc1ccc(/C(C)=N/N=C2C(=O)N(C)c3ccc(Br)cc32)cc1S(N)(=O)=O	86.1%	93.1%	64.2%	56.7%	57.4%	33.4	47.4%	43.3%	83.1%	87.1%	75.1%	101%	6.59% (active)	34.7%	51.7%	73.7%	88.2%	73.8%		90.3%
COc1cc(/C=C/C(=O)c2cc(OC)c(OC)c(OC)c2)ccc1Oc1nc(Nc2ccc(F)cc2)nc(N(C)C)n1	-35.8% (active)	2.36% (active)	-40.3% (active)	-60% (active)	-74.9% (active)	27.7	-55.2% (active)	-80.6% (active)	-30.5% (active)	-27.5% (active)	-40.3% (active)	-50.9% (active)	-64.8% (active)	-46.7% (active)	-72.9% (active)	-20% (active)	-76.2% (active)	-80.7% (active)		-72.1% (active)
Cc1ccc(CSc2nc(-c3ccc(F)cc3)c(C#N)c(=O)[nH]2)cc1	101%	91.1%	117%	104%	95.1%	101	95.6%	101%	102%	116%	84.2%	89.3%	115%	109%	96.6%	95.5%	94.5%	93.8%	95.6%	111%
COc1ccccc1[C@H]1C(C(=O)c2ccc(Cl)cc2)C2(N[C@@H]1c1ccccc1)C(=O)Nc1ccc(Cl)cc12 (some centres not stated)	10.5%	1.21% (active)	-24.8% (active)	4.86% (active)	-29.4% (active)	26.3	2.46% (active)	-16.6% (active)	22.4%	28.4%	7.83% (active)	-3.95% (active)	40.9%	21.2%	17%	13.3%	-75.4% (active)	-27.3% (active)	-74.6% (active)	35.1%
COc1ccc(CCN2C(=O)/C(=C/c3csc(C#N)n3)SC2=S)cc1	0.405% (active)	1.79% (active)	7.27% (active)	15.8%	-3.89% (active)	33.2	77.5%	-17.3% (active)	-35.3% (active)	-40.6% (active)	-51.7% (active)	-49.4% (active)	53.2%	72.2%	21.4%	32.8%	36.6%	-26.6% (active)		-10.9% (active)
CN1CCN(c2ccc(C(=O)/C=C/c3ccc(C#N)cc3)cc2)CC1	82.1%	7.48% (active)	90.4%	65.8%	63.9%	107	78.2%	56.3%	90.4%	79.6%	33.6%	35.4%	94.2%	79.3%	49.9%	94.7%	83.9%	79.9%	16.7%	108%

— PubChem BioAssay (NCI)
